Measurements taken from PubChem BioAssay AID651744 (Broad Institute, 2012).
The whole screen tested about 5,600 compounds, of which about 3,100 (55%) were called active. About 3% were inconclusive and are not listed. So high a share suggests a set chosen from earlier hits. These entries were drawn from the full list. Values without a mark were called inactive.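 Rule for the calls: active = mean loss of cell viability signal at or above a set limit, and enough replicates individually reaching it; inconclusive = meets only the mean limit or only the replicate share; inactive = meets neither condition.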

Test: NIH/3T3 fibroblast cytotoxicity, confirmation, cytotoxicity control, cell-based, cherry-pick, single point, set 2 (AID 651744);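 note: 0% = median of neutral control wells and 100% = median of positive control wells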
Conditions: NIH/3T3 viability, CellTiter-Glo ATP luminescence, 90 h; at 24.9 µM; hits give high values
In the case of O=S(=O)(c1ccccc1)N1CC[C@@H]2[C@@H](CO)Nc3ccc(C#Cc4cccc(F)c4)cc3[C@@H]21, the inhibition is reported as 52.5% (active).
With N#C[C@@H]1[C@@H](c2ccc(/C=C/c3ccccc3)cc2)[C@@H](CO)N1C(=O)C1CC1 the inhibition was 48.2% (active).
Molecule CC(C)(O)C#Cc1ccc([C@@H]2[C@H](CO)N3CCCCN(C(=O)c4cccc(F)c4)C[C@@H]23)cc1 has an inhibition of 1.66%.
With C[C@H](CO)N1C[C@H](C)[C@@H](CN(C)S(=O)(=O)c2cccc(F)c2)OCc2ccccc2-c2c(n(C)c3ccccc23)C1=O the inhibition was 4.71%.
For O=C(C[C@@H]1C[C@H]2c3cc(NC(=O)C4CCC4)ccc3O[C@H]2[C@@H](CO)O1)NCc1ccc2c(c1)OCO2, the inhibition was -13.1%.
In the case of C/C=C/c1ccc([C@H]2[C@@H](CNC(C)C)N(c3nc(CC)cs3)[C@H]2CO)cc1, the inhibition is reported as 103% (active).
COc1ccc(S(=O)(=O)Nc2ccc3c(c2)C(=O)N([C@@H](C)CO)C[C@H](C)[C@@H](CN(C)Cc2ccc(C(F)(F)F)cc2)O3)cc1 gave an inhibition of 5.53%.
With CC(C)(C)[S@@](=O)N1Cc2cc(C(=O)NCc3ccc4c(c3)OCO4)nc(-c3cccc(-c4ccccc4)c3)c2[C@H]1CCO the inhibition was 49% (active).
With C[C@@H]1CCCCO[C@H](CN(C)C(=O)NC2CCCCC2)[C@H](C)CN([C@H](C)CO)C(=O)c2cc(NS(=O)(=O)c3ccc(Cl)cc3)ccc2O1 the inhibition was -1.41%.
With C[C@H]1CN([C@@H](C)CO)C(=O)c2cccc(NS(=O)(=O)c3cn(C)cn3)c2O[C@@H]1CN(C)CC1CCCCC1 the inhibition was 0.698%.
Molecule C[C@@H]1CCCCO[C@H](CN(C)S(=O)(=O)c2ccc(F)cc2)[C@H](C)CN([C@@H](C)CO)C(=O)c2cc(NS(=O)(=O)c3ccccc3)ccc2O1 has an inhibition of -19.2%.
For CC(C)CC#Cc1ccc2c(c1)O[C@H](CN(C)Cc1ccccc1F)[C@@H](C)CN([C@@H](C)CO)S2(=O)=O, the inhibition was 105% (active).
With C[C@H]1CN([C@@H](C)CO)C(=O)c2cc(C#CC3CCCCC3)cnc2O[C@H]1CN(C)S(=O)(=O)c1ccccc1 the inhibition was 62.7% (active).
Work on CC(=O)N(C)C[C@@H]1[C@@H](c2ccc(-c3ccccc3F)cc2)[C@@H](CO)N1C(C)=O yielded an inhibition of -5.68%.
COc1cccc(S(=O)(=O)Nc2ccc3c(c2)[C@H]2C[C@H](CC(=O)NCc4ccc(Cl)cc4)O[C@H](CO)[C@H]2O3)c1 showed an inhibition of 4.86%.
With O=C(c1cccc(F)c1)N1CC[C@@H]2[C@@H](CO)Nc3ccc(C#Cc4cccc(F)c4)cc3[C@@H]21 the inhibition was 105% (active).
For CCCC#Cc1ccc2c(c1)O[C@H](CN(C)C(=O)CC)[C@@H](C)CN([C@H](C)CO)S2(=O)=O, the inhibition was 48.4% (active).
C[C@H](CO)N1C[C@H](C)[C@H](CN(C)C(=O)Nc2ccc(C(F)(F)F)cc2)OCCCC[C@H](C)Oc2ccc(NC(=O)C3CCCCC3)cc2C1=O gave an inhibition of -9.18%.
Molecule O=C(c1cccc(F)c1)N1CCCCN2[C@H](CO)[C@H](c3ccc(-c4ccncc4)cc3)[C@H]2C1 has an inhibition of -0.739%.
In the case of C[C@H]1CCCCO[C@H](CN(C)S(=O)(=O)c2ccc(Cl)cc2)[C@@H](C)CN([C@@H](C)CO)C(=O)c2cc(NC(=O)Nc3ccc4c(c3)OCO4)ccc2O1, the inhibition is reported as 7.66%.
O=C(CN1CCOCC1)N1CCCCN2[C@H](CO)[C@H](c3ccc(-c4ccccc4)cc3)[C@@H]2C1 showed an inhibition of 16.2%.
For C[C@H]1CN([C@@H](C)CO)S(=O)(=O)c2ccc(C#CCN(C)C)cc2O[C@@H]1CN(C)Cc1ccc(F)cc1, the inhibition was 105% (active).
For C[C@@H]1CN([C@@H](C)CO)C(=O)CCCn2cc(nn2)CO[C@@H]1CN(C)S(=O)(=O)c1ccccc1F, the inhibition was -3.5%.
Cc1noc(C)c1S(=O)(=O)Nc1ccc2c(c1)C(=O)N([C@@H](C)CO)C[C@@H](C)[C@H](CN(C)S(=O)(=O)c1ccc(Cl)cc1)OCCCC[C@H](C)O2 gave an inhibition of -2.59%.
With C[C@H](CO)N1C[C@H](C)[C@@H](CN(C)S(=O)(=O)c2ccccc2F)Oc2ncc(C#Cc3ccccc3F)cc2C1=O the inhibition was 46.5% (active).
Work on CCCNC(=O)N1[C@@H]2c3cccc(=O)n3C[C@H]1[C@H](CO)[C@H]2C(=O)NCC(F)(F)F yielded an inhibition of -10.7%.
For C[C@@H]1CN([C@@H](C)CO)S(=O)(=O)c2ccc(-c3cccc(F)c3)cc2O[C@@H]1CN(C)S(=O)(=O)c1ccccc1, the inhibition was 57.2% (active).
For C[C@H]1CN([C@@H](C)CO)S(=O)(=O)c2ccc(C3=CCCC3)cc2O[C@@H]1CN(C)Cc1ccccc1, the inhibition was 103% (active).
With CN(C)CC#Cc1ccc([C@H]2[C@H]3CN(S(=O)(=O)c4ccccc4F)CCCCN3[C@H]2CO)cc1 the inhibition was 18.4%.
For C[C@@H]1CN([C@H](C)CO)S(=O)(=O)c2ccc(-c3cccc(C#N)c3)cc2O[C@@H]1CN(C)C(=O)Nc1ccccc1F, the inhibition was 77.8% (active).
In the case of O=C(Cc1ccccc1)N1CC[C@H]2[C@H](CO)Nc3ccc(-c4ccccc4F)cc3[C@H]21, the inhibition is reported as 48.1% (active).
In the case of C[C@H](CO)N1C[C@H](C)[C@@H](CN(C)Cc2ccc(C(F)(F)F)cc2)OCCCC[C@H](C)Oc2ccc(NC(=O)C3CCCCC3)cc2C1=O, the inhibition is reported as 22.4%.
With C[C@@H]1CN([C@H](C)CO)C(=O)c2cc(NS(=O)(=O)c3ccc(Cl)cc3)ccc2O[C@@H](C)CCCCO[C@H]1CN(C)Cc1ccccc1 the inhibition was 103% (active).
CN1C(=O)c2cc(NC(=O)c3cnccn3)ccc2OC[C@@H]2O[C@H](CC(=O)N[C@@H]3CCN(Cc4ccccc4)C3)CC[C@@H]21 gave an inhibition of -11.4%.
With C[C@@H]1CN([C@@H](C)CO)C(=O)c2cc(NC(=O)Nc3cccc4ccccc34)ccc2O[C@H]1CN(C)Cc1ccc(Cl)c(Cl)c1 the inhibition was 18.8%.
With C[C@@H]1CN([C@H](C)CO)C(=O)c2cc(/C=C/c3ccccc3)cnc2O[C@@H]1CN(C)Cc1ccncc1 the inhibition was 26.2% (active).
C[C@@H]1CCCCO[C@@H](CN(C)C(=O)Nc2ccc(F)cc2)[C@H](C)CN([C@H](C)CO)C(=O)c2cc(NC(=O)Nc3cccc4ccccc34)ccc2O1 gave an inhibition of -7.66%.
With C[C@@H]1CN([C@H](C)CO)C(=O)Cc2cc(NC(=O)Cc3ccccc3)ccc2O[C@H]1CN(C)Cc1ccc(Oc2ccccc2)cc1 the inhibition was 83.1% (active).
Work on COc1ccc(S(=O)(=O)N(C)C[C@H]2OCCCC[C@H](C)Oc3ccc(NS(=O)(=O)c4ccc(F)cc4)cc3C(=O)N([C@@H](C)CO)C[C@@H]2C)cc1 yielded an inhibition of -33.1%.
For O=C(C1CC1)N1CCCCN2[C@H](CO)[C@H](c3ccc(-c4cccc(F)c4)cc3)[C@H]2C1, the inhibition was 56.9% (active).
In the case of C[C@@H]1CN([C@H](C)CO)C(=O)c2cc(NS(=O)(=O)c3cccs3)ccc2O[C@@H](C)CCCCO[C@@H]1CN(C)S(=O)(=O)c1ccc(Cl)cc1, the inhibition is reported as 2.36%.
With COc1cccc(S(=O)(=O)N2CCCCN3[C@H](CO)[C@H](c4ccc(C#CC5CC5)cc4)[C@H]3C2)c1 the inhibition was 104% (active).
COc1ccccc1-c1ccc2c(c1)O[C@@H](CN(C)C)[C@H](C)CN([C@H](C)CO)S2(=O)=O gave an inhibition of 19.5%.
Molecule COc1ccc(-c2ccc3c(c2)[C@@H]2[C@@H](CCN2C(=O)Cc2ccccn2)[C@H](CO)N3C)cc1 has an inhibition of 9.06%.
With C[C@H](CO)N1C[C@H](C)[C@H](CN(C)Cc2ccc(C(F)(F)F)cc2)Oc2ccc(NS(=O)(=O)c3ccc(Cl)cc3)cc2C1=O the inhibition was 101% (active).
Molecule O=C(c1ccncc1)N1CCCCN2[C@H](CO)[C@H](c3ccc(-c4ccccc4)cc3)[C@H]2C1 has an inhibition of 5.4%.
Work on CCCC#Cc1ccc([C@@H]2[C@@H](C#N)N(C(=O)C3CCCC3)[C@@H]2CO)cc1 yielded an inhibition of 23.7%.
For C[C@@H]1CN([C@H](C)CO)S(=O)(=O)c2ccc(-c3cccc(F)c3)cc2O[C@H]1CN(C)S(=O)(=O)c1ccc(F)cc1, the inhibition was 60.5% (active).
With Cc1cccc(-c2ccc([C@H]3[C@@H](CO)N4CCCCN(Cc5cncnc5)C[C@H]34)cc2)c1 the inhibition was 102% (active).
With CC(C)CC#Cc1ccc2c(c1)O[C@H](CN(C)Cc1cccnc1)[C@H](C)CN([C@@H](C)CO)S2(=O)=O the inhibition was 97% (active).
For CCS(=O)(=O)N1CCCCN2[C@@H](CO)[C@@H](c3ccc(-c4ccccc4)cc3)[C@@H]2C1, the inhibition was 49.5% (active).
Molecule OC[C@@H]1[C@H](c2ccc(C#CC3(O)CCCC3)cc2)[C@H]2CN(Cc3cncnc3)CCCCN12 has an inhibition of 16.8%.
Work on CC(=O)NC[C@@H]1[C@@H](c2ccc(-c3ccccc3F)cc2)[C@@H](CO)N1C(=O)C1CC1 yielded an inhibition of -15.5%.
For COc1ccccc1NC(=O)N1CCCCN2[C@H](C1)[C@H](c1ccc(-c3ccccc3)cc1)[C@@H]2CO, the inhibition was 14.8%.
O=C(c1ccc(F)cc1)N1CCCCN2[C@H](C1)[C@@H](c1ccc(C#CC3(O)CCCC3)cc1)[C@@H]2CO gave an inhibition of 18%.
